Of roughly 7,900 targets only a part is listed; those with a hit were picked by preference. About 0.6% of all pairs of compound and target were hits. Values without a mark were called inactive.
Assays:
Test in all cases: log2 fold change, soluble protein after heating vs DMSO (PISA); higher = thermal stabilisation; K562 cells, 10 uM, 30 min; active = over 0.2 and 3.5 SD of the protein, either way, in both replicates (recomputed)
[1] = compound: CS(=O)(=O)c1ccc(-c2cnc(N)c(C(=O)Nc3ccccc3)n2)cc1
Method in brief: (§1)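 Thermal stability values are relative to control samples and come from duplicates. They are expressed as log2 fold changes. For measurement, K562 cells (2×10^6 cells/mL) received 10 μM compound for 30 min, and aliquots were heated for 3 min over 48°C-58°C, pooled, and extracted at 4°C in PBS with 0.5% NP-40. Soluble protein, the supernatant after 21,000xg for 90 min, was quantified by TMTpro 16plex LC-MS/MS with equalised channel sums.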

[2] = compound: C[C@H](C1=CC=C(C=C1)C(=O)NC2=C3C=CNC3=NC=C2)N
Method in brief: as §1

[3] = compound: C[C@H](Nc1ncnc2nc[nH]c12)c1cc2cccc(Cl)c2c(=O)n1-c1ccccc1 [duvelisib]
Method in brief: as §1

[4] = compound: Cc1cc(SCc2sc(-c3ccc(C(F)(F)F)cc3)nc2C)ccc1OCC(=O)O
Method in brief: as §1

[5] = compound: Cc1ccc(C(=O)N(CCCN)[C@@H](c2nc3cc(Cl)ccc3c(=O)n2Cc2ccccc2)C(C)C)cc1 [ispinesib]
Method in brief: as §1

[6] = compound: Cc1cn(-c2cc(NC(=O)c3ccc(C)c(Nc4nccc(-c5cccnc5)n4)c3)cc(C(F)(F)F)c2)cn1 [nilotinib]
Method in brief: as §1

[7] = compound: Cc1nc(Nc2n[nH]c3c2CN(C(=O)N[C@H](CN(C)C)c2ccccc2)C3(C)C)c2sccc2n1
Method in brief: as §1

[8] = compound: Cc1nc(Nc2ncc(C(=O)Nc3c(C)cccc3Cl)s2)cc(N2CCN(CCO)CC2)n1 [dasatinib]
Method in brief: as §1

[9] = compound: Cc1ncc(-c2ccnc(Nc3ccc(S(C)(=O)=O)cc3)n2)n1C(C)C
Method in brief: as §1

[10] = compound: Cn1cc(-c2ccc3c(c2)CCN3C(=O)Cc2cccc(C(F)(F)F)c2)c2c(N)ncnc21
Method in brief: as §1

[11] = compound: Cn1cc(-c2ccc3nnc(C(F)(F)c4ccc5ncccc5c4)n3n2)cn1
Method in brief: as §1

[12] = compound: Cn1cncc1[C@@](N)(c1ccc(Cl)cc1)c1ccc2c(c1)c(-c1cccc(Cl)c1)cc(=O)n2C [tipifarnib]
Method in brief: as §1

[13] = compound: C[C@@H](Oc1cc(-c2cnn(C3CCNCC3)c2)cnc1N)c1c(Cl)ccc(F)c1Cl [crizotinib]
Method in brief: as §1

[14] = compound: Cc1cc(Nc2cc(N3CCN(C)CC3)nc(Sc3ccc(NC(=O)C4CC4)cc3)n2)n[nH]1 [tozasertib]
Method in brief: as §1

[15] = compound: Cc1ccc(-n2nc(C(C)(C)C)cc2NC(=O)Nc2ccc(OCCN3CCOCC3)c3ccccc23)cc1 [doramapimod]
Method in brief: as §1

[16] = compound: Cc1ccc(NC(=O)c2ccc(CN3CC[C@H](N(C)C)C3)c(C(F)(F)F)c2)cc1Nc1nccc(-c2cncnc2)n1 [bafetinib]
Method in brief: as §1

[17] = compound: FC(F)(F)c1ccc(/C=C/c2nc(COc3ccc(CCCCn4ccnn4)cc3)co2)cc1 [mubritinib]
Method in brief: as §1

[18] = compound: C[C@@H]1COCCN1C2=NC(=NC(=C2)C3(CC3)S(=O)(=O)C)C4=C5C=CNC5=CC=C4
Method in brief: as §1

[19] = compound: Cc1cc(Nc2cc(CN3CCOCC3)c3nc(C)c(Cc4ccc(Cl)cc4F)n3n2)n[nH]1 [gandotinib]
Method in brief: as §1

[20] = compound: Cc1cccc(CC(=O)N2CCc3c2ccc(-c2cn(C)c4ncnc(N)c24)c3F)n1
Method in brief: as §1

Sequence of UniProt Q9NS93 (Q9NS93 whole entry, looked up): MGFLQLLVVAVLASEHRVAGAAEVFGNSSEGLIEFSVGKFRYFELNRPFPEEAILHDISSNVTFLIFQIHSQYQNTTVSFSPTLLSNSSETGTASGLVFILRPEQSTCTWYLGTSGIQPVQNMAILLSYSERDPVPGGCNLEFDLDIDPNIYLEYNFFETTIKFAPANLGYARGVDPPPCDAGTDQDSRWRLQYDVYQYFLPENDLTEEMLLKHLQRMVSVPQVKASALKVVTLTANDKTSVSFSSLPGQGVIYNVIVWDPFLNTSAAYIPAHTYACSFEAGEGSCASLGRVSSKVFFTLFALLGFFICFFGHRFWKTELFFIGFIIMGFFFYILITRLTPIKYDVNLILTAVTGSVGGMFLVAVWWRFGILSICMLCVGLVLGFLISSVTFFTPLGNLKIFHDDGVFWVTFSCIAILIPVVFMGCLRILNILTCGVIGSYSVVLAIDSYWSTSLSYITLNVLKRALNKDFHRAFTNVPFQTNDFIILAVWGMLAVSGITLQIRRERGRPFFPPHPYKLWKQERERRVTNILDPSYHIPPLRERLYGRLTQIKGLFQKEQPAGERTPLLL
Sequence of UniProt Q8N1S5 (Q8N1S5 whole entry, looked up): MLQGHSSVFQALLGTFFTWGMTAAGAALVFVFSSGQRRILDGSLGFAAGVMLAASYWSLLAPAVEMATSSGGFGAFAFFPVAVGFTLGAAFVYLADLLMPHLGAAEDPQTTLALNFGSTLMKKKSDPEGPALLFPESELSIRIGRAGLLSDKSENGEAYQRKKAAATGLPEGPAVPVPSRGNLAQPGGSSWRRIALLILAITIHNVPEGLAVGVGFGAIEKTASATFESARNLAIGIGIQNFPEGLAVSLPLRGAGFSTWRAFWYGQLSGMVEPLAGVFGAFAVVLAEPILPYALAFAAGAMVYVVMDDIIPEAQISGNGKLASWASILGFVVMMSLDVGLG
Sequence of UniProt Q6J4K2 (Q6J4K2 whole entry, looked up): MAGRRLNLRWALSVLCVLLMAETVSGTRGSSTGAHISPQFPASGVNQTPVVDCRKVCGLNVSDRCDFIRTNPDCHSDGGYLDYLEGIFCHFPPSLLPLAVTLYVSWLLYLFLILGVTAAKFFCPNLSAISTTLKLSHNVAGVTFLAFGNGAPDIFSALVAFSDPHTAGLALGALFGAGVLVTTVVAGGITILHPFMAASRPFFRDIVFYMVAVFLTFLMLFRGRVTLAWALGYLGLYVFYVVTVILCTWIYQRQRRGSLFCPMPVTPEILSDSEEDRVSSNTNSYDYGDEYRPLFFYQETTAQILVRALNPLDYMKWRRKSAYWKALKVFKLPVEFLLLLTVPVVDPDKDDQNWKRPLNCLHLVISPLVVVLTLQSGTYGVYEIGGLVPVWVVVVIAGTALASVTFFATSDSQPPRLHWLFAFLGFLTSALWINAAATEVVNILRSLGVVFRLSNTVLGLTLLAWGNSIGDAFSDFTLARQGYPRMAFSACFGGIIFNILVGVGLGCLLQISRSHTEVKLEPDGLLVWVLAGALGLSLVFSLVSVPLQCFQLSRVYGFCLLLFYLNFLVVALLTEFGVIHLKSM
Sequence of UniProt P20226 (P20226 whole entry, looked up): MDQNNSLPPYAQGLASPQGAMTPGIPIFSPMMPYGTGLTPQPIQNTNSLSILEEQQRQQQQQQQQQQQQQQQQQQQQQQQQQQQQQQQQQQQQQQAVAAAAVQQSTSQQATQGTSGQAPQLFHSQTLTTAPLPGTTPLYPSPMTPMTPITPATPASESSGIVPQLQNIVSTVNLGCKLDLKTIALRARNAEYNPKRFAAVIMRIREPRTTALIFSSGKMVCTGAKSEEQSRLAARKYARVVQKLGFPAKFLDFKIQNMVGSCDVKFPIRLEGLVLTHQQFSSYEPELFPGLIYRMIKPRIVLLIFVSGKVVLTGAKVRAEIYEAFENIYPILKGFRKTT
Sequence of UniProt Q969X1 (Q969X1 whole entry, looked up): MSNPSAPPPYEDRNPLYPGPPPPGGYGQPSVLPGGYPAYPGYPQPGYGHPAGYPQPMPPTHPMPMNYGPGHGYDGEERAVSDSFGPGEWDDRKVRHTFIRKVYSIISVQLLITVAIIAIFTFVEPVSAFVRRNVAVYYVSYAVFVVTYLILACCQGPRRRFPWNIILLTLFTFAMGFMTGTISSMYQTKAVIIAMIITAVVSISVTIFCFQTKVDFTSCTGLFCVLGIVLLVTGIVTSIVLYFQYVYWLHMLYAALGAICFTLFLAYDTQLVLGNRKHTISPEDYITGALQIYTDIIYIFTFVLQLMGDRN
Sequence of UniProt Q8N357 (Q8N357 whole entry, looked up): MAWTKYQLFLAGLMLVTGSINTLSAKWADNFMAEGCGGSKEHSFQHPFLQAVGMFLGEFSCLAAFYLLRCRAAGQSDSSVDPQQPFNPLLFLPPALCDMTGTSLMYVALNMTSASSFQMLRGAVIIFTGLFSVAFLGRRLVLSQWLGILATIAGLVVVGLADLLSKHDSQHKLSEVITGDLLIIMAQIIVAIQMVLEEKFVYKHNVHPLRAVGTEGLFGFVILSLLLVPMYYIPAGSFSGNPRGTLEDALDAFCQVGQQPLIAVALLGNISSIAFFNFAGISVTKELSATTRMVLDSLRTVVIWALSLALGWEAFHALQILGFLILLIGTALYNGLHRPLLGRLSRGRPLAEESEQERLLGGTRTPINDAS
Sequence of UniProt Q08AE8 (Q08AE8 whole entry, looked up): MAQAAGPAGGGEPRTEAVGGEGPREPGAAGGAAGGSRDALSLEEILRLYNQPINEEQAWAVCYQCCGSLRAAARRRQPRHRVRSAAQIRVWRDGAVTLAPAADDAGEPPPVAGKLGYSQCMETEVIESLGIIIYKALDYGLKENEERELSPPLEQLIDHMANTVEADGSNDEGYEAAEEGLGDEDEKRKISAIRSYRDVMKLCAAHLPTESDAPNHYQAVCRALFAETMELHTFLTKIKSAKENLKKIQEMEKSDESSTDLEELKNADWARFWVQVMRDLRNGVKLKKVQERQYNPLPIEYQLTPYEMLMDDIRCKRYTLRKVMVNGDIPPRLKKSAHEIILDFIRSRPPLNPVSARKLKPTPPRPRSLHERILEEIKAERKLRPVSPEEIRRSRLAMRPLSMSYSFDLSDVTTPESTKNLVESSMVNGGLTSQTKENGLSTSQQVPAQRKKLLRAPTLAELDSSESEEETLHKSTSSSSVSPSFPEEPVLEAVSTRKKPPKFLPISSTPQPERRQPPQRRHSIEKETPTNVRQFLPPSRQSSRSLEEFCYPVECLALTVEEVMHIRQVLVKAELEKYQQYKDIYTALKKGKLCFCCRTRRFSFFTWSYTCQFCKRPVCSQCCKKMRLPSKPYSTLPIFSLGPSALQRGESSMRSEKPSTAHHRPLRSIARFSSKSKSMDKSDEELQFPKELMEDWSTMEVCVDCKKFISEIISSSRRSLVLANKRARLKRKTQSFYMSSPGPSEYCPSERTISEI
Sequence of UniProt Q13428 (Q13428 whole entry, looked up): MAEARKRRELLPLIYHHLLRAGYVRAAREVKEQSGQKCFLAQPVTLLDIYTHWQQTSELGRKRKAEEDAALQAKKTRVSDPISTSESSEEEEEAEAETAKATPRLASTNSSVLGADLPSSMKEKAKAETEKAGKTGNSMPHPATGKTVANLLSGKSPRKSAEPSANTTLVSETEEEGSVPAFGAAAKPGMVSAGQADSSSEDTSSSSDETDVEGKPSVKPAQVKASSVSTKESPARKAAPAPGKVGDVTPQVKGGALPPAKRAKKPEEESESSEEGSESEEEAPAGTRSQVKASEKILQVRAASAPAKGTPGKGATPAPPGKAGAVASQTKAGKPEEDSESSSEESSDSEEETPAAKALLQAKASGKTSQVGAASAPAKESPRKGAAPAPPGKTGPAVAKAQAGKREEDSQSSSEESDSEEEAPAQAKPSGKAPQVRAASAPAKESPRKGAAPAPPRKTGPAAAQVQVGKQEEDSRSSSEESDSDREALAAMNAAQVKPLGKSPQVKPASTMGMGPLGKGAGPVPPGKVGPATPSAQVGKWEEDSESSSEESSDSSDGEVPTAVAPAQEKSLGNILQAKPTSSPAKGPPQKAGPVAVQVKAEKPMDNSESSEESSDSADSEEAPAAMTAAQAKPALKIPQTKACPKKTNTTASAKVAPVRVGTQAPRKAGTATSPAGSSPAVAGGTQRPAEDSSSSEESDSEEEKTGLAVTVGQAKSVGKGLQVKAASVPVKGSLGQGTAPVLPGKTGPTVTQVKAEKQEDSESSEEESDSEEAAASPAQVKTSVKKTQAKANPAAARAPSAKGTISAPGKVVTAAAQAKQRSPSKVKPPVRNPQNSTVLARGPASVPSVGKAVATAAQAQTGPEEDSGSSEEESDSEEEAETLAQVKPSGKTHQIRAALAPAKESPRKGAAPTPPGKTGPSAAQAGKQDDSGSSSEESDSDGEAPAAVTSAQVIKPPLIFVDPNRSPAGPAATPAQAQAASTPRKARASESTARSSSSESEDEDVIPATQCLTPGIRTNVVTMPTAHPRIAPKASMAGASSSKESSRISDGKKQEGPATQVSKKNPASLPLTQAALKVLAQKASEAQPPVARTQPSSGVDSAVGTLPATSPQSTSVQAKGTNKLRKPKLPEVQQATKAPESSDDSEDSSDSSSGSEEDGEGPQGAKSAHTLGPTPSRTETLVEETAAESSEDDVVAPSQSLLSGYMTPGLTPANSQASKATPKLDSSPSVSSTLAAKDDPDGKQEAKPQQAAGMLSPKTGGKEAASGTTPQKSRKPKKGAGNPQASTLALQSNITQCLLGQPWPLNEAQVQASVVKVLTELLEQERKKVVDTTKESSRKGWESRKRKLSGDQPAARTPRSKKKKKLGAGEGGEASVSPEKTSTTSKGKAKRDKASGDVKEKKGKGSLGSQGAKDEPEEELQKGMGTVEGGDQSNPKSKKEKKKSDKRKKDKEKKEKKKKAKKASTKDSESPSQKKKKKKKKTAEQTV
Sequence of UniProt Q9Y5J6 (Q9Y5J6 whole entry, looked up): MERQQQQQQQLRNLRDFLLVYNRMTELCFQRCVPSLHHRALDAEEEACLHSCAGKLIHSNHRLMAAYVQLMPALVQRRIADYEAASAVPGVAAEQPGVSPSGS

| Target | log2 fold change [1] | log2 fold change [2] | log2 fold change [3] | log2 fold change [4] | log2 fold change [5] | log2 fold change [6] | log2 fold change [7] | log2 fold change [8] | log2 fold change [9] | log2 fold change [10] | log2 fold change [11] | log2 fold change [12] | log2 fold change [13] | log2 fold change [14] | log2 fold change [15] | log2 fold change [16] | log2 fold change [17] | log2 fold change [18] | log2 fold change [19] | log2 fold change [20] |
| --- | --- | --- | --- | --- | --- | --- | --- | --- | --- | --- | --- | --- | --- | --- | --- | --- | --- | --- | --- | --- |
| TM7SF2 (UniProt O76062) | -0.044 | 0.028 | -0.075 | 0.028 | -0.451 | -0.113 | -0.059 | -0.25 | 0.018 | 0.035 | 0.046 | -0.067 |  |  |  |  |  |  |  |  |
| TM7SF3 (UniProt Q9NS93) | -0.01 | -0.216 | 0.007 | -0.003 | -0.343 (active) | -0.004 | 0.005 | 0.005 | -0.029 | -0.034 | 0.034 | 0.019 | -0.432 (active) | -0.054 | 0.052 | -0.147 | 0.147 |  |  |  |
| TK1 (UniProt K7ERV3) | 0 | 0.182 | 0.046 | -0.041 | 0.005 | -0.108 | -0.018 | 0.018 | -0.076 | 0.176 | 0.016 | 0.03 |  | 0.012 |  | -0.03 | 0.037 | 0.021 | -0.029 | 0.022 |
| TMBIM1 (UniProt Q969X1) | -0.03 | 0.274 | 0.042 | -0.026 | 0.303 | 0.168 | -0.044 | -0.01 | 0.149 | -0.06 | -0.105 | -0.318 |  | -0.154 |  | 0.068 | 0.025 | -0.043 | -0.017 | -0.07 |
| SLC9A6 isoform 3 (UniProt Q92581) |  | -0.018 | -0.001 | -0.137 |  |  |  | 0.065 |  | 0.048 |  | 0.028 |  | -0.126 |  | -0.096 |  |  |  |  |
| TC2N (UniProt Q8N9U0) |  |  | 0.256 | -0.072 | -0.071 | 0.052 | -0.71 (active) | 0.068 | -0.024 |  | -0.153 |  |  | -0.095 |  |  | 0.176 |  |  |  |
| SLC39A11 (UniProt Q8N1S5) | 0.121 | -0.066 | -0.085 | -0.126 | 0.085 | -0.028 | 0.001 | 0.058 | 0.248 | 0.128 | 0.002 | 0.048 | 0.109 | 0.116 | 0.009 | -0.13 | -0.005 |  | 0.271 | -0.043 |
| SMPD4 isoform 2 (UniProt Q9NXE4) |  | -0.061 | 0.069 | 0.09 |  |  |  | -0.285 |  | 0.09 |  | -0.111 | -0.21 | -0.163 | 0.027 | -0.026 | 0.108 |  | -0.263 | 0.151 |
| SLC39A1 (UniProt Q9NY26) |  | 0.023 |  |  |  |  |  |  |  | -0.17 |  |  |  |  |  |  |  |  | -0.137 | 0.116 |
| SSB (UniProt E7ERC4) |  |  | 0.399 | 0.337 |  |  |  | -0.528 |  |  |  |  |  |  |  |  | -0.063 |  | -0.352 | -0.025 |
| SP2 (UniProt Q02086) | -0.14 |  | -0.08 | 0.125 |  |  |  | 0.001 |  |  |  |  | 0.083 |  | -0.06 |  |  |  |  |  |
| THAP9 (UniProt Q9H5L6) |  | -0.105 | 0.168 | -0.245 | -0.21 | 0.03 | -0.009 | -0.082 | -0.04 | 0.119 | 0.072 |  | -0.004 |  | 0.041 | 0.191 | 0.17 |  |  |  |
| SPIN4 (UniProt Q56A73) |  |  |  |  |  |  |  |  |  |  |  |  | 0.108 |  | -0.213 |  |  |  |  |  |
| SLC8B1 (UniProt Q6J4K2) |  | 0.129 | 0.196 | -0.073 | -0.477 (active) |  |  | -0.012 |  | -0.019 | 0.103 | 0.058 | -0.793 (active) |  | 0.046 | -0.149 |  |  | -0.053 | 0.006 |
| SLC35F6 (UniProt Q8N357) | -0.247 | 0.076 | -0.049 | -0.219 | -0.083 | -0.037 | -0.13 | 0.078 | 0.143 | 0.049 | 0.052 | 0.01 |  | 0.034 |  | -0.208 | 0.072 | 0.021 |  |  |
| SPIRE1 (UniProt Q08AE8) |  | 0.087 |  |  | -0.073 | 0.007 | 0.063 |  | -0.046 | -0.155 | -0.026 |  | -0.105 | -0.052 | 0.096 | -0.06 | 0.098 | -0.324 | 0.344 | -0.194 |
| TCOF1 isoform 6 (UniProt Q13428) | -0.07 | -0.025 |  |  | -0.122 | -0.102 | 0.14 |  | -0.033 | 0.07 | -0.061 |  | 0.032 | -0.008 | -0.068 | 0.137 | -0.091 |  |  |  |
| TIMM10B (UniProt Q9Y5J6) | 0.107 | 0.031 | 0.308 | -0.161 | 0.077 | 0.006 | -0.04 | 0.138 | -0.052 | 0.01 | 0.224 | -0.001 |  | -0.114 |  | 0.4 | 0.065 | 0.129 | 0.087 | -0.138 |
| TBP (UniProt P20226) |  | 0.303 | -0.135 | -0.098 | -0.006 | 0.008 | 0.093 | 0.104 | 0.079 | -0.112 | 0.036 | 0.013 | 0.048 | 0.072 | -0.023 | -0.039 | 0.004 | -0.021 |  |  |
| STK17B (UniProt O94768) |  |  |  |  |  |  |  |  |  |  |  |  | -0.227 |  | -0.085 | 0.024 |  |  |  |  |
